Structures can show the parent of a compound that is named as a salt. ± gives the standard deviation of the averaged measurements.
Assays:
Experiment in all cases: promoter activity interaction Z-score (Lux/OD deviation from empty-vector control); higher = stronger promoter induction by the compound
[1] = test system: E. coli BW25113 acrABp lux reporter
Summary of the method: (§1)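 Every compound was given at four 1:2 dilutions, in biological duplicates, to E. coli BW25113 carrying low-copy luxCDABE promoter reporters in wild-type or single-gene deletion backgrounds. Growth in 40 µl LB Lennox in 384-well plates at 37°C was followed by OD600 and luminescence readings every 30 min for 12 h, integrated over 0–8 h for wild type and 1–9 h for deletion strains, with wells below 10% of the median growth value excluded. Scores are Z-transformed residuals of growth-normalised luminescence fitted against a control.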

[2] = test system: E. coli BW25113 micFp lux reporter
Summary of the method: as §1

[3] = test system: E. coli BW25113 ompFp lux reporter
Summary of the method: as §1

[4] = test system: E. coli BW25113 robp lux reporter
Summary of the method: as §1

[5] = test system: E. coli BW25113 soxSp lux reporter
Summary of the method: as §1

[6] = test system: E. coli BW25113 tolCp lux reporter
Summary of the method: as §1

[7] = 28.9 µg/ml, genetic background: wild type
[8] = 28.9 µg/ml, genetic background: ΔmarA
[9] = 28.9 µg/ml, genetic background: Δrob
[10] = 28.9 µg/ml, genetic background: ΔsoxS
[11] = 57.7 µg/ml, genetic background: wild type
[12] = 57.7 µg/ml, genetic background: ΔmarA
[13] = 57.7 µg/ml, genetic background: Δrob
[14] = 57.7 µg/ml, genetic background: ΔsoxS
[15] = 115.5 µg/ml, genetic background: wild type
[16] = 115.5 µg/ml, genetic background: ΔmarA
[17] = 115.5 µg/ml, genetic background: Δrob
[18] = 115.5 µg/ml, genetic background: ΔsoxS
[19] = 230.9 µg/ml, genetic background: wild type
[20] = 230.9 µg/ml, genetic background: ΔmarA
[21] = 230.9 µg/ml, genetic background: Δrob
[22] = 230.9 µg/ml, genetic background: ΔsoxS

O=C(O)COCCN1CCN(C(c2ccccc2)c2ccc(Cl)cc2)CC1 (stereo unspecified) [Cetirizine dihydrochloride]
promoter activity interaction Z-score [1, 7]: 0.153 ± 0.22 | promoter activity interaction Z-score [1, 8]: -0.276 ± 0.91 | promoter activity interaction Z-score [1, 9]: 0.0774 ± 0.078 | promoter activity interaction Z-score [1, 10]: 0.344 ± 0.22 | promoter activity interaction Z-score [1, 11]: 0.202 ± 0.41 | promoter activity interaction Z-score [1, 12]: -0.0899 ± 0.93 | promoter activity interaction Z-score [1, 13]: -0.297 ± 0.33 | promoter activity interaction Z-score [1, 14]: 0.424 ± 0.48 | promoter activity interaction Z-score [1, 15]: -0.397 ± 0.14 | promoter activity interaction Z-score [1, 16]: -0.531 ± 0.29 | promoter activity interaction Z-score [1, 17]: -0.491 ± 0.057 | promoter activity interaction Z-score [1, 18]: -0.239 ± 0.68 | promoter activity interaction Z-score [1, 19]: -0.0515 ± 0.05 | promoter activity interaction Z-score [1, 20]: -0.913 ± 0.67 | promoter activity interaction Z-score [1, 21]: -0.435 ± 0.21 | promoter activity interaction Z-score [1, 22]: -0.388 ± 0.13 | promoter activity interaction Z-score [2, 7]: 0.013 ± 0.03 | promoter activity interaction Z-score [2, 8]: -0.101 ± 0.1 | promoter activity interaction Z-score [2, 9]: 0.0307 ± 0.16 | promoter activity interaction Z-score [2, 10]: -0.145 ± 0.42 | promoter activity interaction Z-score [2, 11]: 0.36 ± 0.081 | promoter activity interaction Z-score [2, 12]: 0.049 ± 0.28 | promoter activity interaction Z-score [2, 13]: -0.0293 ± 0.15 | promoter activity interaction Z-score [2, 14]: 0.0699 ± 0.025 | promoter activity interaction Z-score [2, 15]: -0.327 ± 0.23 | promoter activity interaction Z-score [2, 16]: 0.145 ± 0.13 | promoter activity interaction Z-score [2, 17]: 0.0776 ± 0.1 | promoter activity interaction Z-score [2, 18]: 0.0293 ± 0.34 | promoter activity interaction Z-score [2, 19]: -0.141 ± 0.27 | promoter activity interaction Z-score [2, 20]: -0.0442 ± 0.057 | promoter activity interaction Z-score [2, 21]: 0.195 ± 0.18 | promoter activity interaction Z-score [2, 22]: 0.145 ± 0.13 | promoter activity interaction Z-score [3, 7]: 0.228 ± 0.026 | promoter activity interaction Z-score [3, 8]: 0.523 ± 0.32 | promoter activity interaction Z-score [3, 9]: 0.79 ± 0.32 | promoter activity interaction Z-score [3, 10]: 0.079784 ± 6.4e-05 | promoter activity interaction Z-score [3, 11]: 0.523 ± 0.44 | promoter activity interaction Z-score [3, 12]: 0.651 ± 0.083 | promoter activity interaction Z-score [3, 13]: 0.368 ± 0.14 | promoter activity interaction Z-score [3, 14]: -0.205 ± 0.16 | promoter activity interaction Z-score [3, 15]: -0.463 ± 0.064 | promoter activity interaction Z-score [3, 16]: -0.0368 ± 0.095 | promoter activity interaction Z-score [3, 17]: -0.449 ± 0.31 | promoter activity interaction Z-score [3, 18]: -0.656 ± 0.25 | promoter activity interaction Z-score [3, 19]: 0.136 ± 0.46 | promoter activity interaction Z-score [3, 20]: 0.203 ± 0.1 | promoter activity interaction Z-score [3, 21]: -0.688 ± 0.7 | promoter activity interaction Z-score [3, 22]: -0.667 ± 0.25 | promoter activity interaction Z-score [4, 7]: -0.0279 ± 0.081 | promoter activity interaction Z-score [4, 8]: 0.621 ± 0.13 | promoter activity interaction Z-score [4, 9]: 0.0745 ± 0.28 | promoter activity interaction Z-score [4, 10]: -0.318 ± 0.5 | promoter activity interaction Z-score [4, 11]: 0.609 ± 0.057 | promoter activity interaction Z-score [4, 12]: 0.466 ± 0.37 | promoter activity interaction Z-score [4, 13]: -0.327 ± 0.31 | promoter activity interaction Z-score [4, 14]: 0.0119 ± 0.7 | promoter activity interaction Z-score [4, 15]: -0.592 ± 0.34 | promoter activity interaction Z-score [4, 16]: 0.00802 ± 0.12 | promoter activity interaction Z-score [4, 17]: -0.339 ± 0.12 | promoter activity interaction Z-score [4, 18]: -0.844 ± 0.1 | promoter activity interaction Z-score [4, 19]: -0.359 ± 0.2 | promoter activity interaction Z-score [4, 20]: -0.425 ± 0.43 | promoter activity interaction Z-score [4, 21]: -1.18 ± 0.85 | promoter activity interaction Z-score [4, 22]: -0.876 ± 0.55 | promoter activity interaction Z-score [5, 7]: 0.227 ± 0.035 | promoter activity interaction Z-score [5, 8]: 0.219 ± 0.05 | promoter activity interaction Z-score [5, 9]: 0.143 ± 0.03 | promoter activity interaction Z-score [5, 10]: 0.36 ± 0.29 | promoter activity interaction Z-score [5, 11]: 0.625 ± 0.26 | promoter activity interaction Z-score [5, 12]: 0.233 ± 0.067 | promoter activity interaction Z-score [5, 13]: 0.113 ± 0.061 | promoter activity interaction Z-score [5, 14]: 0.411 ± 0.45 | promoter activity interaction Z-score [5, 15]: 0.0448 ± 0.13 | promoter activity interaction Z-score [5, 16]: 0.311 ± 0.1 | promoter activity interaction Z-score [5, 17]: 0.108 ± 0.041 | promoter activity interaction Z-score [5, 18]: 0.145 ± 0.43 | promoter activity interaction Z-score [5, 19]: 0.0238 ± 0.4 | promoter activity interaction Z-score [5, 20]: 0.289 ± 0.11 | promoter activity interaction Z-score [5, 21]: 0.127 ± 0.06 | promoter activity interaction Z-score [5, 22]: -0.0281 ± 0.68 | promoter activity interaction Z-score [6, 7]: -0.028 ± 0.45 | promoter activity interaction Z-score [6, 8]: 0.994 ± 0.066 | promoter activity interaction Z-score [6, 9]: 0.083 ± 0.48 | promoter activity interaction Z-score [6, 10]: 0.251 ± 1.2 | promoter activity interaction Z-score [6, 11]: 1.49 ± 0.11 | promoter activity interaction Z-score [6, 12]: 0.225 ± 0.61 | promoter activity interaction Z-score [6, 13]: 0.369 ± 1.3 | promoter activity interaction Z-score [6, 14]: -0.607 ± 0.17 | promoter activity interaction Z-score [6, 15]: 0.247 ± 0.057 | promoter activity interaction Z-score [6, 16]: -0.0757 ± 0.41 | promoter activity interaction Z-score [6, 17]: 0.295 ± 0.29 | promoter activity interaction Z-score [6, 18]: -0.698 ± 0.023 | promoter activity interaction Z-score [6, 19]: 0.059 ± 0.6 | promoter activity interaction Z-score [6, 20]: -0.764 ± 0.4 | promoter activity interaction Z-score [6, 21]: -0.176 ± 0.18 | promoter activity interaction Z-score [6, 22]: 0.432 ± 0.65

— the supplement of paper PMC12282887
